The values below come from PubChem BioAssay AID628 (Vanderbilt High Throughput Screening Facility, 2007).

Each structure is given as a SMILES string. Screen size: about 64,000 compounds; about 2,200 (3.4%) were called active.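 How the source made its calls: active means calcium fluorescence response, raw or row-and-column corrected B-score, differing from the plate sample mean either way at a set confidence level, mostly lower; inactive means the rest.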 Many of the other results were omitted from the sample, so actives are more common in it than they were.

In the assay the target is Muscarinic acetylcholine receptor M1 (Rattus norvegicus) (UniProt P08482). Nature of the assay: blocks the rat M1 muscarinic receptor response to acetylcholine (AID 628). To be noted: CHO-M1 cells, Fluo-4 calcium, ACh EC80 antagonist mode; at 10 µM; stronger effect = lower value.
Muscarinic acetylcholine receptor M1 (Rattus norvegicus), sequence (P08482 whole entry, looked up): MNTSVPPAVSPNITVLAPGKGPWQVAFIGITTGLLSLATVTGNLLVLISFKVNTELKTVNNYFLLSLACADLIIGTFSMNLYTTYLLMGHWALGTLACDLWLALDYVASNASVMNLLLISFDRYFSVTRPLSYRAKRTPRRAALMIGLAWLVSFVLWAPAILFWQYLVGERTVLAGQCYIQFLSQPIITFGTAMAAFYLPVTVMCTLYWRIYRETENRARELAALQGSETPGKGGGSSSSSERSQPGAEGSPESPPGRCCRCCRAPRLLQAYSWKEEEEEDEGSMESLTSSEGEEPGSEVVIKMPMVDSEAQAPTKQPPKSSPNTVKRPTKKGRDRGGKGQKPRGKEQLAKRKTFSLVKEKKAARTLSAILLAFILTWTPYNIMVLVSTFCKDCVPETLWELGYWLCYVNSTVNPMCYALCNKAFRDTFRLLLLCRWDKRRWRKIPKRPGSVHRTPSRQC
On to `Cc1ccc(-c2nn(-c3ccccc3)cc2CN(Cc2ccccc2)C(=O)CCC(=O)O)o1`, for which the B-score is -0.258 (inactive). Under `O=C(c1ccco1)N1CCN(c2cccc(Cl)c2)CC1` stands -0.702 (inactive); under `CCN1CCCC1CNC(=O)c1cc2c(=O)n(C)c3ccccc3c2n1C` (stereo unspecified), -1.39 (inactive). Under `Cc1ccc(C(=O)NC2CC(C)(C)NC(C)(C)C2)c(C)c1` stands 0.35 (inactive); under `Cn1c(CCN2CCCCCC2)nc2cc(NC(=O)Nc3ccccc3)ccc21`, -12.1 (active); under `O=C(Nc1ccncc1)c1cc2ccccc2o1`, 1.08 (inactive).

Consider `CCOC(=O)c1ccc(N2C(=O)CC(N3CCC(C(=O)OCC)CC3)C2=O)cc1` (stereo unspecified), for which the B-score was -0.522 (inactive). Under `COc1ccc(NC(C)=O)cc1NC(=O)CN1CCN(C2c3ccccc3-c3ccccc32)CC1` stands 0.0245 (inactive); under `CCOC(=O)c1[nH]c2ccc(OC)cc2c1NC(=O)N1CCOCC1`, 0.577 (inactive); under `Cc1n[nH]c(C)c1S(=O)(=O)N1CCCC(C(=O)NCC2COc3ccccc3O2)C1` (stereo unspecified), 0.422 (inactive).

With `COCCn1c(CN(Cc2ccccc2)Cc2ccccc2)nc2c1c(=O)n(C)c(=O)n2C`, the B-score was 0.00241 (inactive). Regarding `COc1ccccc1N(CC(=O)N1CCCCC1)S(=O)(=O)c1ccccc1`, the B-score was -0.874 (inactive).

Consider `CCOC(=O)Cn1c(N)c(C(=O)OC)sc1=S`, for which the B-score was 0.106 (inactive). Under `Cc1ccc2nc(NC3=NCN(CCc4ccccc4)CN3)nc(C)c2c1` stands -5.98 (active).

Regarding `CC(C)OCCCNc1ncnc2c1[nH]c1ccc(F)cc12`, the B-score is -5.34 (active). Under `c1ccc(CCN2CN=C(Nc3nc4ccccc4o3)NC2)cc1` stands 0.0039 (inactive); under `Cn1c(C(=O)NCCCN2CCCCC2)cc2sccc21`, -1.16 (inactive); under `Cc1cc(NC(=O)COc2ccc(Cl)cc2Cl)n(CCC#N)n1`, -0.163 (inactive). The same measure for `c1ccc(-c2cc(-c3nnc4sc(-c5ccccn5)nn34)[nH]n2)cc1`: -2.66 (active); for `O=C(Nc1cccc(F)c1)c1ccc(S(=O)(=O)N2CCCC2)cc1`: -0.622 (inactive); for `Cc1ccc(NC(=O)N2CCC(C(=O)NCc3ccc(F)cc3)CC2)cc1`: 0.137 (inactive).

Take `CC1=Nn2c(nnc2-c2ccccc2)SC1`: the B-score was -3.94 (active). The same measure for `Cc1c(CN2CCC(C)CC2)c(=O)n(-c2ccccc2)n1C`: 0.549 (inactive); for `COc1ccccc1Nc1ncc(C(C)=O)c(C)n1`: -0.0613 (inactive); for `Cc1c(C(=O)N2CCOCC2)[nH]c2ccc(OCc3ccccc3)cc12`: -2.27 (inactive). The same measure for `CCCCOCCCNC(=O)c1ccccc1OCC`: 0.466 (inactive). Turning to `O=c1c2ccccc2oc2nc3n(c(=O)c12)CCCS3`, the B-score is 0.0394 (inactive).

As to `CCC/C(O)=C1\C(=O)CC(C)(C)CC1=Nc1ccccc1OC`, the B-score was -1.93 (active). The same measure for `O=S(=O)(O)c1nc2ccccc2n1Cc1ccc(Cl)cc1Cl`: 0.452 (inactive); for `CCSc1nc(=S)n(CC)c(C)c1C(C)=O`: -0.669 (inactive); for `CCCC(=O)Nc1ccc(Cl)c(NC(=O)c2ccc(Br)o2)c1`: 0.768 (inactive). Under `O=C1c2ccncc2C(=O)N1C1CCCCC1` stands -0.0556 (inactive). The same measure for `CN(C)CCOC(=O)C(c1ccccc1)C1(O)CCCC1` (stereo unspecified): -11.9 (active); for `CCCCN(C)C(=O)c1ccc2c(c1)N(CC)C(=O)c1ccccc1S2(=O)=O`: -2.44 (active). Turning to `CCC(=O)c1ccc(OCC(O)CN2CC(C)OC(C)C2)cc1` (stereo unspecified), the B-score is 0.0196 (inactive).

For the compound `CCOc1ccccc1NC(=O)c1cc(S(=O)(=O)N2CCC3(CC2)OCCO3)ccc1F`, the B-score was -0.759 (inactive). Under `COC(=O)c1cc(NC2c3ccccc3C(=O)N2c2ccc(Cl)cn2)cc(C(=O)OC)c1` (stereo unspecified) stands 0.743 (inactive).

Regarding `CCn1c(SCC(=O)Nc2cc(C)ccc2C)nnc1-c1cnccn1`, the B-score is 0.583 (inactive).

`COCCNCCOCCOc1cccc(OC)c1`: the B-score is 0.826 (inactive).

With `Cc1cc(C)c2nc(SCCC#N)nc(C)c2c1`, the B-score is -0.0173 (inactive). Under `CCCCNc1nc2c(c(=O)n(C)c(=O)n2C)n1Cc1cccc(OC)c1` stands -0.0697 (inactive). The same measure for `COC(=O)C(C)Sc1ccc2nnc(-c3cccc(F)c3)n2n1` (stereo unspecified): -0.0277 (inactive); for `CCOC(=O)C1CCN(C(=O)Nc2ccc(Cl)cc2)CC1`: -0.00301 (inactive); for `Cc1coc2c(O)cc3c(c12)OC1(N2CCCCC2)C(=O)NCCCC31` (stereo unspecified): 0.313 (inactive).

With `CCCCOC(=O)Nc1nccs1`, the B-score was 0.0324 (inactive).

In the case of `CCN1CCN(C(=O)CN(C)S(=O)(=O)c2ccc(OC)cc2)CC1`, the B-score is 0.444 (inactive).

As to `C=CCn1c(=N)n(CC(O)COc2ccc(OC)cc2)c2ccccc21` (stereo unspecified), the B-score is 0.0139 (inactive). Under `CC(=O)OC(C(=O)NC1CCCCC1)c1ccccc1` (stereo unspecified) stands 0.565 (inactive). Under `CCC(c1nnnn1C1CCCC1)N(Cc1cccs1)Cc1cc2cccc(C)c2[nH]c1=O` (stereo unspecified) stands 1.98 (active); under `COCCNC(=O)C(C#N)c1nc2ccccc2nc1N1CCN(Cc2ccc3c(c2)OCO3)CC1` (stereo unspecified), 0.357 (inactive); under `CCOC(=O)C1CCN(C(=O)C2CCN(S(=O)(=O)c3c(C)noc3C)CC2)CC1`, 0.0324 (inactive). Under `Cc1cccc(N2CCN(Cc3c(C)n(C)n(-c4ccccc4)c3=O)CC2)c1C` stands -9.51 (active). Consider `CN1CCN(c2ccc(NC(=O)COc3ccc(Cl)cc3Cl)cc2)CC1`, for which the B-score is -3.05 (active).

Regarding `COc1ccc(CCNC(=O)CCCCn2c(=O)[nH]c3ccccc3c2=O)cc1OC`, the B-score was -0.359 (inactive). Under `COC(=O)c1sc(=S)n(-c2ccccc2)c1N` stands 0.339 (inactive); under `CC1CN(c2cc(=O)n(Cc3ccc(F)cc3)c(=O)[nH]2)CC(C)O1` (stereo unspecified), -0.0281 (inactive); under `CN1CCN(CC(=O)Nc2sc3c(c2C#N)CCC(C(C)(C)C)C3)CC1` (stereo unspecified), -2.38 (active).

For `CC(=O)Nn1cc2c(=O)n(C)c(=O)n(C)c2c1`, the B-score was 0.526 (inactive).

Take `CCOC(=O)CCc1c(C)c(C#N)c2[nH]c3ccccc3n2c1=O`: the B-score was -0.0991 (inactive). The same measure for `Cn1cc(S(=O)(=O)N2CCC(Cc3ccccc3)CC2)c(=O)n(C)c1=O`: 1.21 (inactive); for `Cc1nc2ncnn2c(C)c1CCC(=O)N1CCN(C(=O)c2ccco2)CC1`: -0.557 (inactive).
